The values that follow come from PubChem BioAssay AID977624 (Broad Institute, 2014).

Screen size: about 1,800 compounds; fewer than 10 were called active. Roughly 44% stayed inconclusive and do not appear here.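 The calls were made as follows: active = compound lowering the normal-ribosome reporter at least twice as much as the humanized-ribosome reporter, growth loss under a set limit; inconclusive = no clear call, values can overlap the other calls; inactive = the rest.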 Only a sample is shown.

The assay in a line: growth inhibition of wild-type GFP E. coli, dose response, h34 mutant RFP, cherry-pick (AID 977624). To be noted: E. coli wild-type GFP strain growth, fluorescence, 24 h; series mostly up to 50 µM.
Consider `Cc1cccc(C)c1Nc1ncnc2ccccc12`, for which the call was inactive. In the case of `Cc1ccc(-c2n[nH]c(S(C)(=O)=O)c2C#N)cc1`, the compound was classed as inactive. In the case of `C=CCN(c1ccccc1)S(=O)(=O)c1cccc2cccnc12`, the compound was classed as inactive.

`Cc1nn(Cc2cccc(F)c2)c(C)c1NC(=O)c1c(Cl)cnn1C`: the compound was called inactive. For `COc1ccc(NC(=O)CCC(=O)c2cccs2)cc1S(=O)(=O)Nc1ccc(Cl)cc1`, the result was inactive. To `C[C@@H]1CN([C@H](C)CO)C(=O)CCCn2nncc2CO[C@@H]1CN(C)C(=O)Nc1ccc(C(F)(F)F)cc1` belongs “inactive”; to `COc1ccccc1OCC(=O)Nc1ccc(S(=O)(=O)N2CCCCCC2)cc1`, “inactive”.

For `CN(C)CCCN(C(=O)CCSc1ccccc1)c1nc2cc3c(cc2s1)OCO3`, the result was inactive. Turning to `CCCC(=O)N(CCc1ccc(OC)cc1)Cc1nc2ccccc2c(=O)[nH]1`, the call was inactive. Take `Cc1ccc(NC(=O)c2c(C)noc2-c2snnc2C)cc1`: the call was inactive. On to `COC(=O)c1sc(C(C)(C)C)cc1CS(=O)(=O)c1ccc(Cl)cc1`, for which the compound was called inactive. As to `CCc1ccc(NC(=O)COC(=O)CCCC2=NS(=O)(=O)c3ccccc3N2)cc1`, the call was inactive.

For the compound `CCn1c(-c2ccccc2Cl)nn(CC(=O)Nc2ccccc2OC)c1=S`, the outcome was inactive. As for `C[C@@H]1CCCCO[C@@H](CN(C)C)[C@@H](C)CN([C@@H](C)CO)C(=O)c2cc(NC(=O)Nc3cccc4ccccc34)ccc2O1`, the call was inactive. Turning to `CC(C)CNc1nc(S(=O)(=O)c2ccccc2)c(Cl)s1`, the compound was called inactive. As to `Cc1ccc(-c2nc(CN3CCCCC3c3cccc(F)c3)c(C)o2)o1` (configuration not stated), the compound was classed as inactive. The same measure for `CCOC(=O)c1c(C)nsc1NCc1ccccc1`: “inactive”; for `CC(C)CN1C(=O)c2ccc(C(=O)Nc3ccncc3)cc2C1=O`: “inactive”. For the compound `COc1cccc(C(NC(C)=O)c2nc(-c3ccccc3OC)cs2)c1` (configuration not stated), the call was inactive. The same measure for `Cc1cccc(-c2ccc([C@H]3[C@H]4CN(S(=O)(=O)c5ccccc5C)CCCCN4[C@H]3CO)cc2)c1`: “inactive”. The same measure for `CC(=O)Nc1cccc(NC(=O)CSc2ccc(-c3cccnc3)nn2)c1`: “inactive”. As for `CCOC(=O)c1cc(-c2ccc(OC)cc2)n[nH]1`, the result was inactive. With `CCN(CC)CCN(C(=O)c1ccc2c(c1)OCCO2)c1nc2c(Cl)cccc2s1`, the result was inactive. To `CN(C)Cc1nc2ccccc2c(=O)n1Cc1nc(-c2cccc([N+](=O)[O-])c2)cs1` belongs “inactive”. In the case of `COc1cccc(NC(=O)COC(=O)Cc2ccccc2[N+](=O)[O-])c1`, the outcome was inactive. On to `CCOC(=O)Cc1nnc(NC(=O)CSc2nc3ccccc3[nH]2)s1`, for which the result was inactive. The same measure for `O=C(O)CCCCCCCCc1cn(CC2CCCCC2)nn1`: “inactive”; for `O=C(Nc1ccncc1)c1ccc(S(=O)(=O)Nc2ccccc2)cc1`: “inactive”. With `Cc1cccc(OCCC(=O)Nc2ccc(F)c(F)c2)c1`, the compound was called inactive. Consider `CCN(CC(=O)Nc1cccc(C#N)c1)CC(=O)Nc1cccc(OC)c1`, for which the compound was called inactive.

`C=C(C)Cn1c(=O)c2c(nc3n2CC(C)CN3Cc2ccccc2)n(C)c1=O` (configuration not stated): the result was inactive. For the compound `O=S1(=O)N[C@H](Cc2ccccc2)COc2cccc(N3CCC[C@H]3CO)c21`, the result was inactive. Turning to `Cc1ccccc1-n1ncc2c1CC(C)(C)CC2NC(=O)CCN1Cc2ccccc2C1=O` (configuration not stated), the result was inactive. Take `O=C(Nc1ccc2c(c1)OCO2)c1cccc(S(=O)(=O)N2CCCC2)c1`: the call was inactive. For the compound `CCOc1ccccc1NC(=O)c1ccc2ccccc2c1`, the outcome was inactive.

For the compound `CC(=O)c1c(C)nn(CC(O)COc2ccc3c(c2)CCC3)c1C` (configuration not stated), the call was inactive. To `Cn1nc(C(C)(C)C)c([N+](=O)[O-])c1C(=O)Nc1ccc(Br)cc1` belongs “inactive”; to `COc1ccccc1C(=O)COC(=O)c1cccs1`, “inactive”. As for `Nc1nc(Nc2ccccc2F)nc(N2CCOCC2)c1[N+](=O)[O-]`, the call was inactive.

As to `O=C(c1cc(S(=O)(=O)N2CCOCC2)ccc1Cl)N1CCc2ccccc2C1`, the compound was called inactive. Regarding `CSc1nc2nc3c(cc2c(=O)n1-c1ccccc1C)CCCC3`, the call was inactive.

As for `Cc1cc([N+](=O)[O-])nn1CC(=O)Nc1cc(F)ccc1F`, the result was inactive. In the case of `Nc1ccccc1Sc1ccc(C(F)(F)F)cc1[N+](=O)[O-]`, the compound was called inactive. For `Cc1noc(C)c1COc1cccc(C(=O)N2CCc3ccccc32)c1`, the result was inactive. On to `CCCc1nc2oc3c(NCCCN(C)C)ncnc3c2c2c1CCCC2`, for which the call was inactive. As to `O=C(c1ccc2c(c1)CCN2S(=O)(=O)c1ccccc1)N1CCN(c2ccccc2)CC1`, the compound was classed as inactive. Take `O=C(O)c1ccc(-c2nc(-c3ccccc3)cs2)cc1`: the compound was classed as inactive. Regarding `CCc1ccc2nc(N(CCCN(C)C)C(=O)c3ccc4c(c3)OCCO4)sc2c1`, the compound was classed as inactive.

Take `Nc1ncncc1-c1ccc(Cl)cc1`: the compound was classed as inactive. Take `CC(=O)Nc1ccc(S(=O)(=O)Nc2cccc(-c3nc4cc(C)ccc4o3)c2)cc1`: the compound was called inactive. Consider `OCCN(Cc1ccccc1)Cc1ccc(F)c(F)c1`, for which the result was inactive. On to `COC(=O)c1ccccc1NC(=O)c1ccc2c(c1)CC(C)O2` (configuration not stated), for which the result was inactive. With `O=C(CN1CCCCC1)Nc1ccccc1-c1ccccc1`, the outcome was inactive.

Consider `Cc1cc(C(=O)OCC(=O)Nc2cccc(S(N)(=O)=O)c2)c2ccccc2n1`, for which the call was inactive. Take `COc1cccc(S(=O)(=O)N2CCCCN3[C@H](CO)[C@H](c4ccc(C#CC(C)C)cc4)[C@@H]3C2)c1`: the call was inactive. As for `Cc1sc(NC(=O)CN2CCOCC2)nc1-c1ccc2c(c1)CCN2S(=O)(=O)c1ccccc1`, the call was inactive.

As to `Cc1ccc2nc(SCC(=O)c3ccc4c(c3)NC(=O)CO4)[nH]c2c1`, the compound was classed as inactive. For `COc1cccc(NC(=O)CN(C)CC(=O)Nc2ccc(Br)cc2)c1`, the outcome was inactive. For the compound `COc1ccc(S(=O)(=O)N(C)C)cc1NC(=O)c1ccc2c(c1)NC(=O)C(C)S2` (configuration not stated), the result was inactive.

On to `COc1cc(-c2cc3nc(NCCc4ccncc4)ccn3n2)cc(OC)c1OC`, for which the compound was called inactive. The same measure for `N#Cc1ccc(OCC(=O)N2CCN(S(=O)(=O)c3ccc(Cl)s3)CC2)cc1`: “inactive”; for `Cc1ccc(NC(=O)c2ccc([N+](=O)[O-])o2)c(C)c1`: “inactive”; for `COc1ccc(Cn2c(=O)c3[nH]cnc3n(-c3ccc(C)cc3)c2=O)cc1`: “inactive”.

As to `S=C1SCN(Cc2cccnc2)CN1Cc1ccccc1`, the outcome was inactive. As to `CCOc1ccc(CCNC(=O)CCn2ccc3cc(S(=O)(=O)N4CCCC4)ccc32)cc1`, the result was inactive. As for `O=C(c1ccc(N2CCCCC2)c([N+](=O)[O-])c1)N1CCN(c2ccccn2)CC1`, the compound was called inactive. To `CN(C(=O)COc1ccccc1C(=O)NCCOc1ccccc1)c1ccccc1` belongs “inactive”.
